VACV Venus inh: qHTS for Stage-Specific Inhibitors of Vaccinia Orthopoxvirus: Venus Reporter Primary qHTS; Potency, µM (doses to about 36.5 µM), for the others: at the highest dose activity change, negative = inhibition, most hits filed as inhibitors; 330,000 tested, 0.46% active; Vaccinia virus Venus reporter expression, fluorescence; AID 720580, 2013; calls by dose curve; tested in A549 cells; further: nearly all actives have a fitted effect of over 30% in size
Vaccinia mCherry: qHTS for Stage-Specific Inhibitors of Vaccinia Orthopoxvirus: mCherry Reporter Primary qHTS; 310,000 tested, 0.63% active; Vaccinia virus mCherry reporter infection, fluorescence; AID 720579, 2013; Potency, µM (highest dose often 36.5 µM), for inactives: at the top dose activity change, negative = inhibition, most hits filed as inhibitors; calls by dose curve; tested in A549 cells; further: nearly all actives have a fitted effect of over 35% in size
Lassa entry inh: qHTS for Inhibitors of binding or entry into cells for Lassa Virus; Lassa virus pseudotype entry inhibition, cell reporter; Potency, µM (doses to about 37.9 µM), inactives show top-dose activity change, negative = inhibition, hits mostly inhibitors; 300,000 tested, 1.2% active; AID 540256, 2011; calls by dose curve; tested in HEK293 cells; further: nearly all actives have a fitted effect of over 50% in size
Marburg entry inh: qHTS for inhibitors of binding or entry into cells for Marburg Virus | Marburg virus pseudotyped entry inhibition, cell reporter | Potency, µM (titrated, usually from 37.8 µM), for inactives: at the top dose activity change, negative = inhibition, usual class: inhibitors | 300,000 tested, 1.8% active | AID 540276, 2011; calls by dose curve; tested in HEK293 cells
* marks the source's active call; other numbers are inactive results; i = inactive; u = inconclusive; x = not tested or not shown; [ ] = remark or other dose. Hits are enriched below; roughly 2.5% of the tested compounds scored in any of these assays. On the % scale 0 is the no-effect control and ±100 the full control effect; potency means the concentration at half of the fitted maximal effect.

SMILES	VACV Venus inh	Vaccinia mCherry	Lassa entry inh	Marburg entry inh
C=CCN1C(=O)CC[C@@]23C1=NC(C(=O)OC)=C(C(=O)OC)[C@@H]2N(C)c1ccccc13	x	x	x	13.6%[14.2 µM]
COc1ccc2cc(Br)ccc2c1CC(=O)NC1CC(C)(C)NC(C)(C)C1	x	x	u	18.3µM*
CN(C)c1cccc(C(=O)Nc2nc3ccccc3[nH]2)c1	-23.6%	-29.6%	u	u
Cc1cc(C(=O)NCCN2CCN(c3cccc(Cl)c3)CC2)n(-c2ccccc2)n1	-17.3%	u	7.31µM*	7.31µM*
NC[C@H](Cc1ccccc1)NCCCCC1CCCCC1	-3.8%	u	x	x
CC(C)Cc1nc2cc(NS(=O)(=O)N(C)C)cc(C(=O)N3CCOc4ccccc4C3)c2n1C	-8.2%	-14.5%	x	x
COc1ccc(Cl)cc1C(=O)NCCN(C)C	x	x	8.9%	0.9%
COC(=O)[C@H](C=C[C@H](C)Cc1cc(Br)cc(OCc2ccccc2)c1OC)OCc1ccccc1	x	x	x	-15.1%[14.2 µM]
Cc1ccc(C)c(N(CC(=O)Nc2cc(Cl)ccc2Oc2ccccc2)S(C)(=O)=O)c1	u	x	u	12.6µM*
COc1ccc(N=C2SC(CC(=O)Nc3ccccc3OC)C(=O)N2Cc2ccco2)cc1 (stereo not given)	-24.2%	u	16.4µM*	u
CCOC(=O)OC[C@H]1O[C@H](C#Cc2ccc(C)cc2C)C=C[C@@H]1OC(=O)OCC	x	x	x	4.4%[14.2 µM]
Oc1ccc(/C=N/Nc2nc(N3CCCCCC3)nc(N3CCCCCC3)n2)c(O)c1	-8.8%	u	u	u
COc1ccc(N=C2NC(=O)/C(=C\C=C\c3ccco3)S2)cc1	-3.1%	-14.1%	u	u
O=C(CSCc1cccc(CSCC(=O)Nc2ccc3ccccc3c2)n1)Nc1ccc2ccccc2c1	11.2µM*	11.2µM*	-24.9%	u
Cc1ccc(S(=O)(=O)Cn2nnnc2C(c2ccccc2)N2CCN(c3ccccc3)CC2)cc1 (stereo not given)	-4.9%	-6.6%	-19.9%	u
COc1ccc(CNCc2ccccc2)cc1COc1ccc(NC(C)=O)cc1	-12.2%	-11.6%	x	x
C=C(C(C)=O)C(O)C=Cc1ccco1 (stereo not given)	x	x	x	3.0%[14.2 µM]
CC(C)NC(=O)NC(=O)CSc1nnc(COc2ccccc2F)n1C(C)C1CC2CCC1C2 (stereo not given)	x	x	18.3µM*	u
Cc1nn(-c2ccccc2)c(C)c1/C=N/NC(=O)c1cc(-c2ccc(Cl)s2)[nH]n1	x	x	10.3µM*	9.2µM*
O=c1c2cc(N3CCOCC3)ccc2[nH]c(=S)n1CCCN1CCCCCC1	x	x	-2.1%	18.3µM*
O=C(CCCN1C(=O)/C(=C/c2ccccc2Cl)SC1=S)NNC(=O)c1ccncc1	1.8%[7.34 µM]	i[7.34 µM]	u	u
Cc1ccc(Nc2c(-c3ccc(C)o3)nc3cccc(C)n23)cc1	-14.7%	-16.4%	-11.0%[46.1 µM]	u
CCCN1CNc2c(c(=O)[nH]c(=S)n2CCC(C)(C)C)C1	-21.8%	-26.3%	x	x
c1ccc2c3c([nH]c2c1)CCCC3	-9.8%	43.4%	x	x
O=Cc1cn(Cc2cccc([N+](=O)[O-])c2)c2ccccc12	-7.2%	i	0.631µM*	0.82µM*
SMILES	VACV Venus inh	Vaccinia mCherry	Lassa entry inh	Marburg entry inh
O=C(C#Cc1ccccc1)c1ccco1	12.6µM*	10µM*	11.2µM*	u
COc1ccc([C@@H]2C(C#N)=C(C)NC3=C2C(=O)c2ccccc23)cc1	x	x	x	-23.5%
O=C(NC(=S)Nc1ccccn1)c1ccc(-c2ccccc2)cc1	-28.9%	11.2µM*	-23.7%[46.1 µM]	u
Cc1ccc(Nc2cc(C)nc(NCc3ccccc3)n2)cc1	u	u	25.9µM*	8.2µM*
CC(C)C(=O)Nc1nc(-c2ccc3c(c2)CCN3C(=O)C2CC2)cs1	-1.4%	-8.4%	x	20.2%[46.1 µM]
O=C(COc1ccc(Br)cc1CNC1CCCCC1)NCCc1ccccc1	-20.2%	u	u	11.2µM*
O=C(NC1CC1)c1ccc(-c2nc3ccccc3s2)s1	14.2%	9.8%	1.26µM*	1.41µM*
CN1CCN(CCCNC(=O)C2CC(=O)N(C3CCCCC3)C2)CC1 (stereo not given)	-18.5%	x	u	5.0%
COc1cccc([C@@H]2NC(=O)CC=C[C@H](C)[C@H](c3cccc(OC)c3)NC(=O)CC=C[C@H]2C)c1	x	x	x	15.8%[14.2 µM]
CC(C)CNS(=O)(=O)c1ccc(CCC(=O)Nc2cc(Cl)ccc2Oc2ccccc2)cc1	u	x	u	-5.9%[46.1 µM]
Cc1cc2oc(=O)sc2cc1NS(=O)(=O)c1ccccc1	-8.6%	u	11.2µM*	-0.7%[46.1 µM]
CCOc1ccccc1NC(=O)C(=O)N/N=C/c1cc(Br)ccc1O	-19.7%	u	1.58µM*	2.51µM*
CCOc1cc(OCC)cc(C(=O)Nc2cccc(-c3nc4ccccc4[nH]3)c2)c1	11.2µM*	11.2µM*	u	x
CO[C@H]1C=CO[C@@]2(C)Oc3c(C)c(O)c4c(O)c(c5c(nc6cc(C)ccn65)c4c3C2=O)NC(=O)/C(C)=C\C=C[C@H](C)[C@H](O)[C@@H](C)[C@@H](O)[C@@H](C)[C@H](OC(C)=O)[C@@H]1C	-26.8%	-5.5%	x	x
Cc1cccnc1C(NC(=O)C1CCN(Cc2ccc(Cl)cc2)CC1)c1ccccc1 (stereo not given)	-14.2%	i	x	x
CCN(CC)C(C)C(=O)Nc1c2c(cc3c1CCC3)CCC2 (stereo not given)	-4.4%	i	-12.6%	14.6µM*
O=C(CC1SC(=Nc2cccc3ccccc23)N(Cc2ccccn2)C1=O)Nc1ccccc1Br (stereo not given)	-19.3%	-0.9%	u	u
COC(=O)c1c(NC(=O)c2ccc(OC(C)C)cc2)sc2c1CC(C)(C)NC2(C)C	17.8µM*	u	x	x
CN(C)c1ccc(/C=C/c2ncnc3ccccc23)cc1	i	73.1%	x	x
NC(CO)c1csc(NC(=O)Nc2ccccc2Cc2ccccc2)n1 (stereo not given)	-5.5%	-1.8%	x	x
COCCNCCOc1ccc(C)cc1[N+](=O)[O-]	-9.0%	-5.0%	-0.1%[46.1 µM]	-13.5%[46.1 µM]
Cc1ccc(S(=O)(=O)NNC(=O)c2ccc(C(=O)N(c3ccccc3)c3ccccc3)cc2)cc1	-9.8%	-16.8%	x	x
COC(=O)c1c(NC(=O)CN2CCC3(O)CCCCC3C2c2ccc(F)cc2)sc(C)c1C (stereo not given)	-12.7%	i	-8.0%	u
N#C/C(=C/c1ccc(O)c([N+](=O)[O-])c1)C(=O)Nc1ccccc1	-25.7%	-10.5%	-6.8%[46.1 µM]	2.51µM*
COc1ccc(C(C[N+](=O)[O-])C2(c3ccc(OC)c(OC)c3)C(=O)c3ccccc3C2=O)cc1 (stereo not given)	u	11.2µM*	15.8µM*	11.2µM*
O=C(C[n+]1ccccc1Cl)c1ccc(F)cc1	-22.6%	i	x	x
COc1ccc(-c2csc(NC(=O)C3CCN(c4ncnc5sc(C)c(C)c45)CC3)n2)cc1OC	u	-18.4%	2µM*	3.98µM*
O=C1CCN(Cc2cccc(C(F)(F)F)c2)CCN1Cc1ccccn1	3.0%	-6.5%	x	x
C/C(=N\NC(N)=S)C1C2C3CC4C5CC(C42)C1C53 (stereo not given)	u	11.2µM*	-9.6%[46.1 µM]	u
